Data published in PubChem BioAssay (Tox21).
Results filed as inconclusive are left out. The source made the active and inactive calls. Unless noted, calls follow the shape of the full dose curve. Positions of bridges follow the written chain, without caps; N, C: chain ends. Non-standard residues stand in square brackets, D forms with d. Residues, ends and D or L forms follow the SMILES beside them. hArg = N=C(N)NCCCC[C@H](N)C(=O)O; Mpa = O=C(O)CCS

Legend:
[1] = qHTS assay to identify small molecule antagonists of the estrogen related receptor signaling pathway with the pleiotropic PPARgamma coactivator (PGC) from Tox21 10K library - cell viability counter screen (AID 1224840; active = well fitted cell-killing curve with a large enough effect in the repeat runs, not every such curve was filed as active; also: nearly all actives have a fitted effect of over 40% in size)
Outline: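 Fluorescence read-out of CellTiter-Fluor viability reagent, added after cells had been exposed to compound in DMSO for 17.5 h at 37 C; 30 min development at 37 C/5% CO2. Cells: PGC/ERR line, 2,000/well.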

[2] = qHTS assay to identify small molecule agonists of the estrogen related receptor signaling pathway with the pleiotropic PPARgamma coactivator (PGC) from Tox21 10K library (AID 1224842; active = well fitted curve in the direction sought with a large enough effect in the repeat runs; an effect the other way counts as inactive or inconclusive; also: nearly all actives have a fitted effect of over 15% in size)
Outline: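 Luminescence from One-Glo (30 min, room temperature) measured after PGC/ERR cells had 18 h at 37 C with pinned compound (23 nL in DMSO). Cells had been seeded at 2,000 per well and pre-incubated 6 h.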

[3] = target: Thyrotropin receptor (Homo sapiens) (UniProt P16473); assay: qHTS assay to identify small molecule agonists of the thyroid stimulating hormone receptor (TSHR) signaling pathway (AID 1224843); also: nearly all actives have a fitted effect of over 45% in size
Thyrotropin receptor (Homo sapiens), sequence (P16473 whole entry, looked up): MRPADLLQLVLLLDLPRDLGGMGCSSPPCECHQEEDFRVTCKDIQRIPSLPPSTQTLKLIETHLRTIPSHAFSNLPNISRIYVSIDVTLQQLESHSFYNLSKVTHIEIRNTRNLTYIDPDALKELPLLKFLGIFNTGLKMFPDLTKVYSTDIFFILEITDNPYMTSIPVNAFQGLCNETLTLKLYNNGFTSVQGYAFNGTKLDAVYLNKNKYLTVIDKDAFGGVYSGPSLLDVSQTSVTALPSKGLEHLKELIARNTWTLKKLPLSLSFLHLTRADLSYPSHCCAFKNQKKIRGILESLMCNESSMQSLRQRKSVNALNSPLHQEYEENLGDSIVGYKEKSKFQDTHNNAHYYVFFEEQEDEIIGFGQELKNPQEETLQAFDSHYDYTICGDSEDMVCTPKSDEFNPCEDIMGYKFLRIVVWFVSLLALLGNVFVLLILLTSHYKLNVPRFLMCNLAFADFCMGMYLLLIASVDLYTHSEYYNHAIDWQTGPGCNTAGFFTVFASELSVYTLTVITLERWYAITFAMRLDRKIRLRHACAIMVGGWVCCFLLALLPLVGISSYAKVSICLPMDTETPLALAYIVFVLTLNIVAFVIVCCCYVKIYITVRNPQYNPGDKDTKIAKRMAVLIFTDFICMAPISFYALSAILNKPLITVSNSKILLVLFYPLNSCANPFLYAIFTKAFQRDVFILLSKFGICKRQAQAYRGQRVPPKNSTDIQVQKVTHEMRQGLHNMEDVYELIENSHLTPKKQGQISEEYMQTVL
Outline: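 A cell-based cAMP HTRF format was run in TSHR-transfected HEK293 cells, 800 per well. Treatment: 30 min, room temperature. Detection: 1 h with labelled cAMP and anti-cAMP cryptate. Concentration-response over 15 points, three replicates.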

[4] = qHTS assay to identify small molecule agonists of the hypoxia (HIF-1) signaling pathway - cell viability counter screen (AID 1224844); also: nearly all actives have a fitted effect of over 50% in size
Outline: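 CellTiter-Glo luminescence read-out, 30 min RT, taken in the same wells as the beta-lactamase HRE reporter assay; HRE-bla ME-180 cells, 0.5% dialyzed FBS, 17 hr compound treatment at 37C, 5% CO2.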

[5] = qHTS assay to identify small molecule agonists of H2AX (AID 1224845; active = well fitted activation curve with a large enough effect in the signal ratio in the repeat runs, not every such curve was filed as active; the % refers to the signal ratio)
Outline: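 Phospho-H2AX Ser139 measured by HTRF (ex 320 nm; em 665 and 620 nm) after 24 hr antibody incubation. Compounds, 15 concentrations, 0.76% DMSO, were applied to CHO-K1 cells for 3hr at 37C before lysis.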

[6] = qHTS assay to identify small molecule agonists of the hypoxia (HIF-1) signaling pathway (AID 1224846; active = well fitted activation curve with a large enough effect in the signal ratio in the repeat runs, not every such curve was filed as active; the % refers to the signal ratio)
Outline: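 Beta-lactamase FRET read-out (CCF4-AM substrate) from ME-180 cells carrying an HRE-driven bla reporter, after 17 hrs compound exposure at 37C/5% CO2. Cells were seeded at 2,000 per well in 0.5% dialyzed FBS medium and preincubated 5 hrs.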

[7] = qHTS assay to identify small molecule agonists of H2AX - cell viability counter screen (AID 1224847);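 also: wild-type CHO-K1 cells; top concentration of the series differs between compounds; nearly all actives have a fitted effect of over 30% in size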
Outline: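 Cells plated first: CHO-K1, 1000 per well in 10% FBS medium, incubated overnight at 37C. Then 15-point compound titration added (final DMSO 0.76%) for 3 hr. Finally CellTiter-Glo added and luminescence read.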

[8] = qHTS assay to identify small molecule antagonists of the estrogen related receptor (ERR) signaling pathway from Tox21 library (AID 1224848; active = well fitted curve in the direction sought with a large enough effect in the repeat runs; an effect the other way counts as inactive or inconclusive; also: nearly all actives have a fitted effect of over 50% in size)
Outline: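 ERR cell line, 2,000 cells/well. 6 h settle, then compound (DMSO) added; 18 h at 37 C; ONE-Glo luminescence after 30 min RT.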

[9] = target: Nuclear receptor subfamily 1 group I member 3 (Homo sapiens) (UniProt Q14994); assay: qHTS assay to identify small molecule agonists of the constitutive androstane receptor (CAR) signaling pathway (AID 1224839; active = well fitted curve in the direction sought with a large enough effect in the repeat runs; an effect the other way counts as inactive or inconclusive;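 also: HepG2 cells stably carrying human CAR and a CYP2B6 luciferase reporter; series mostly up to about 92 µM; nearly all actives have a fitted effect of over 15% in size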)
Nuclear receptor subfamily 1 group I member 3 (Homo sapiens), sequence (Q14994 whole entry, looked up): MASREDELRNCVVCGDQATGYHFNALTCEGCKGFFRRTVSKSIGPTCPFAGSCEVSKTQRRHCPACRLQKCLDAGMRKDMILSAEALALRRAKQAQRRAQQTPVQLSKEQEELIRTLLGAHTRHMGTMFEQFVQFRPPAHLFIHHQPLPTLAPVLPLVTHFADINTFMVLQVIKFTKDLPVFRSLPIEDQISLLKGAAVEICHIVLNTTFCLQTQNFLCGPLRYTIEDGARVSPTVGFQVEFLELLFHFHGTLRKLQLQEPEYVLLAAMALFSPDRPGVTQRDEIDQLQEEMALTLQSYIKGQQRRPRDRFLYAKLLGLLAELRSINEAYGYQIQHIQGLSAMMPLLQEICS
Outline: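 HepG2-CYP2B6-hCAR cells, 2500/well, 4 h pre-incubation; compounds 15 conc.; PK11195 0.75 uM final; 24 h, 37 C/5% CO2; ONE-Glo luciferase read.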

[10] = qHTS assay to identify small molecule antagonists of the estrogen related receptor signaling pathway with the pleiotropic PPARgamma coactivator (PGC) from Tox21 10K library (AID 1224841; call rule not given here; also: series mostly up to about 92 µM; actives are mostly falling curves and most rising ones were filed inactive; nearly all actives have a fitted effect of over 50% in size)
Outline: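 Luminescence read-out (One-Glo luciferase reagent, 30 min at room temperature) from PGC/ERR cells exposed to DMSO-dissolved test compounds for 18 h at 37 C; cells, 2,000 per well, had been preincubated 6 h before compound transfer.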
% is scaled to controls: 0 for no effect and ±100 for the full control effect.

COc1nc(N)nc2nc[nH]c12
inactive: outcome [1] | outcome [2] | outcome [3] | outcome [4] | outcome [5] | outcome [6] | outcome [7] | Potency [8]

CCC[C@@H]1C[C@@H](C(=O)N[C@@H]([C@H]2O[C@H](SC)[C@H](O)[C@@H](O)[C@H]2O)[C@@H](C)O)N(C)C1
inactive: Potency [9] | outcome [1] | outcome [3] | outcome [4] | outcome [5] | outcome [7]

Cc1c(NC(=O)c2cccnc2)c(=O)n(-c2ccccc2)n1C
inactive: Potency [9] | outcome [1] | outcome [3] | outcome [4] | outcome [5] | outcome [7]

CN1CCOC(c2ccccc2)c2ccccc2C1 (configuration not stated)
inactive: Potency [9] | outcome [1] | outcome [3] | outcome [4] | outcome [5] | outcome [7]

CN(C)CCOC(=O)C(c1ccccc1)C1(O)CCCC1 (configuration not stated)
inactive: Potency [9] | outcome [1] | outcome [3] | outcome [4] | outcome [5] | outcome [7]

O=C(NCN1CCOCC1)c1cnccn1
inactive: Potency [9] | outcome [1] | outcome [4] | outcome [5] | outcome [6] | outcome [7]

CC(=O)CCC1=C(C)CCCC1(C)C
inactive: outcome [1] | outcome [3] | outcome [4] | outcome [5] | outcome [6] | outcome [7]

O=C[O][Al]([O]C=O)[O]C=O
inactive: Potency [9] | outcome [1] | outcome [3] | outcome [4] | outcome [6] | outcome [7]

C=C(C)[C@@H]1CC=C(C)CC1
inactive: Potency [9] | outcome [1] | outcome [4] | outcome [5] | outcome [6] | outcome [7]

CC1=C(C(=O)O)N2C(=O)[C@@H](NC(=O)[C@H](N)C3=CCC=CC3)[C@H]2SC1
inactive: Potency [9] | outcome [1] | outcome [3] | outcome [4] | outcome [5] | outcome [7]

Cc1ncc([N+](=O)[O-])n1CC(C)O (configuration not stated)
inactive: Potency [9] | outcome [1] | outcome [4] | outcome [5] | outcome [6] | outcome [7]

CC(N)CCCC(C)(C)O (configuration not stated)
inactive: Potency [9] | outcome [1] | outcome [3] | outcome [4] | outcome [5] | outcome [7]

CCCC(=O)OCCC(C)CCC=C(C)C (configuration not stated)
inactive: outcome [1] | outcome [10] | outcome [2] | outcome [4] | outcome [5] | outcome [6] | outcome [7] | Potency [8]

Cc1cc(-c2ccccc2)nnc1NCCN1CCOCC1
inactive: Potency [9] | outcome [1] | outcome [3] | outcome [4] | outcome [5] | outcome [7]

CC(=O)c1cc(C)oc1C
inactive: Potency [9] | outcome [1] | outcome [4] | outcome [5] | outcome [6] | outcome [7]

[O-][n+]1cccc(/C(Cl)=N/OC[C@@H](O)CN2CCCCC2)c1
inactive: Potency [9] | outcome [1] | outcome [4] | outcome [5] | outcome [6] | outcome [7]

CCCC(=O)OC/C=C(\C)CCC=C(C)C
inactive: outcome [1] | outcome [3] | outcome [4] | outcome [5] | outcome [6] | outcome [7]

C=CC/C=C/C
inactive: outcome [1] | outcome [3] | outcome [4] | outcome [5] | outcome [6] | outcome [7]

NCCOCCN
inactive: outcome [1] | outcome [3] | outcome [4] | outcome [5] | outcome [6] | outcome [7]

CCCCCCCCCCCCCCCCCCOCCO
inactive: viability change, negative = cytotoxic [1] -0.639% [at 19 µM] | activation [3] -2.81% [at 19 µM] | activity change, negative = cytotoxicity [4] 16.8% [at 15.8 µM] | activation (H2AX phosphorylation) [5] -3.63% [at 31.6 µM] | activation [6] 0.444% [at 15.8 µM] | activity change, negative = cytotoxicity [7] -6.52% [at 31.6 µM]

C=C(C)[C@@H]1CC=C(C)C(=O)C1
inactive: outcome [1] | outcome [3] | outcome [4] | outcome [5] | outcome [6] | outcome [7]

O=C1CCCCO1
inactive: outcome [1] | outcome [3] | outcome [4] | outcome [5] | outcome [6] | outcome [7]

COC(=O)/C=C\C(=O)O
inactive: outcome [1] | outcome [3] | outcome [4] | outcome [5] | outcome [6] | outcome [7]

C=C(C)c1cccc(C(C)(C)N=C=O)c1
inactive: outcome [1] | outcome [3] | outcome [4] | outcome [5] | outcome [6] | outcome [7]

Cc1ccccc1C(N)=O
inactive: outcome [1] | outcome [3] | outcome [4] | outcome [5] | outcome [6] | outcome [7]

CCOCCOCC
inactive: outcome [1] | outcome [3] | outcome [4] | outcome [5] | outcome [6] | outcome [7]

Cc1cc(C)c(C(=O)O)c(C)c1
inactive: outcome [1] | outcome [3] | outcome [4] | outcome [5] | outcome [6] | outcome [7]

OCCN1CCOCC1
inactive: outcome [1] | outcome [3] | outcome [4] | outcome [5] | outcome [6] | outcome [7]

CN1C[C@@H]2C[C@H]1CN2c1cc2c(cc1F)c(=O)c(C(=O)O)cn2C1CC1
inactive: viability change, negative = cytotoxic [1] 6.5% [at 19 µM] | activation [3] 1.11% [at 19 µM] | activity change, negative = cytotoxicity [4] 12.6% [at 15.8 µM] | activation (H2AX phosphorylation) [5] -0.432% [at 31.6 µM] | activation [6] -0.622% [at 15.8 µM] | activity change, negative = cytotoxicity [7] 4.25% [at 31.6 µM]

C=C(C)C1CC=C(C)C(=O)C1 (configuration not stated)
inactive: outcome [1] | outcome [3] | outcome [4] | outcome [5] | outcome [6] | outcome [7]

Cc1c(N)cccc1Cl
inactive: outcome [1] | outcome [3] | outcome [4] | outcome [5] | outcome [6] | outcome [7]

COC(=O)c1cccc(Cl)c1
inactive: outcome [1] | outcome [3] | outcome [4] | outcome [5] | outcome [6] | outcome [7]

NC(=O)[C@@H]1CSSCCC(=O)N[C@@H](CCCCN=C(N)N)C(=O)NCC(=O)N[C@@H](CC(=O)O)C(=O)N[C@@H](Cc2c[nH]c3ccccc23)C(=O)N2CCC[C@H]2C(=O)N1 ([Mpa][hArg]GDWPC-NH2; disulfide 1-7)
inactive: outcome [1] | outcome [3] | outcome [4] | outcome [6] | outcome [7]

CC1CC(=O)CC(C)(C)C1 (configuration not stated)
inactive: outcome [1] | outcome [3] | outcome [4] | outcome [5] | outcome [6] | outcome [7]

CC(C)=CCC[C@@](C)(O)[C@H]1CC=C(C)CC1
inactive: outcome [1] | outcome [3] | outcome [4] | outcome [5] | outcome [6] | outcome [7]

C[C@]12CCC(=O)C=C1CC[C@H]1[C@@H]3CC[C@](O)(C(=O)CO)[C@@]3(C)C[C@H](O)[C@@]12F
inactive: outcome [1] | outcome [3] | outcome [4] | outcome [5] | outcome [6] | outcome [7]

O=C(CCCl)NCCc1ccccc1
inactive: outcome [1] | outcome [3] | outcome [4] | outcome [5] | outcome [6] | outcome [7]

CC(=O)CC(=O)Nc1ccc(C)cc1C
inactive: outcome [1] | outcome [3] | outcome [4] | outcome [5] | outcome [6] | outcome [7]

CC(C)Nc1ccccc1
inactive: outcome [1] | outcome [3] | outcome [4] | outcome [5] | outcome [6] | outcome [7]

C=Cc1ccc(C(C)(C)C)cc1
inactive: outcome [1] | outcome [3] | outcome [4] | outcome [5] | outcome [6] | outcome [7]

CC1(C)O[C@H]2CC(=O)OC[C@]23[C@H]2CC[C@@]4(C)[C@H](c5ccoc5)OC(=O)[C@H]5O[C@]54[C@]2(C)C(=O)C[C@@H]13
inactive: outcome [1] | outcome [3] | outcome [4] | outcome [5] | outcome [6] | outcome [7]

Cc1ccnc(N)c1
inactive: outcome [1] | outcome [3] | outcome [4] | outcome [6] | outcome [7]

CCCC(=O)Nc1ccc(OCC(O)CNC(C)C)c(C(C)=O)c1 (configuration not stated)
inactive: outcome [1] | outcome [3] | outcome [4] | outcome [5] | outcome [7]

CCCc1ccc(O)cc1
inactive: outcome [1] | outcome [3] | outcome [4] | outcome [5] | outcome [6] | outcome [7]

CCCCCC/C=C/C(=O)OC
inactive: outcome [1] | outcome [3] | outcome [4] | outcome [5] | outcome [6] | outcome [7]

CC(CO)(CO)CO
inactive: outcome [1] | outcome [3] | outcome [4] | outcome [5] | outcome [6] | outcome [7]

CCC(=O)Oc1ccc2c(c1)CC[C@@H]1[C@@H]2CC[C@@]2(C)[C@H]1C[C@@H](OC(=O)CC)[C@@H]2OC(=O)CC
inactive: outcome [1] | outcome [3] | outcome [4] | outcome [5] | outcome [6] | outcome [7]

CCC(C)C(C)=O (configuration not stated)
inactive: outcome [1] | outcome [3] | outcome [4] | outcome [5] | outcome [6] | outcome [7]

CC1=NN(c2ccc(S(=O)(=O)O)cc2)C(=O)C1
inactive: outcome [1] | outcome [3] | outcome [4] | outcome [6] | outcome [7]

CSc1cnccn1
inactive: outcome [1] | outcome [3] | outcome [4] | outcome [5] | outcome [6] | outcome [7]

Cc1ccc2c(c1)C(=O)c1ccccc1C2=O
inactive: outcome [1] | outcome [3] | outcome [4] | outcome [6] | outcome [7]

C/C=C(\C)C(C)=O
inactive: outcome [1] | outcome [3] | outcome [4] | outcome [5] | outcome [6] | outcome [7]

CCCCCc1cccc(=O)o1
inactive: outcome [1] | outcome [3] | outcome [4] | outcome [5] | outcome [6] | outcome [7]
